This is part of a sample that, as a whole, favours compounds with a hit. Of some 83,000 tested, about 20% had one in any assay.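 Single-dose data. Exposure time 48 hours. Values below 10 considered active.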 Unmarked numbers belong to inactive results. Activity calls are given as the source filed them.
System: 786-0 renal
Test: NCI-60 one-dose screen, 48 h (100 = growth as untreated, 0 = no growth, -100 = all killed)
Conditions: 10 µM

In order of falling growth:
1. CC(=O)Nc1ccc(S(=O)(=O)c2ccnc3cc(Cl)ccc23)cc1  125%
2. COc1ccc(C(=O)N2C=Cc3ccccc3C2C#N)cc1 (centres undefined)  114%
3. COC(=O)c1c[nH]c2cc(OC(C)C)c(OC(C)C)cc2c1=O  110%
4. O=C(c1ccccc1)N(C(=O)c1ccccc1)N1CCCC1  110%
5. O[C@@H]1CO[C@H]2[C@@H]1OC[C@@H]2O  109%
6. CN(C)CCC1(c2ccccc2)CCN(C)C1=O (centres undefined)  109%
7. COC(=O)CC[C@@H](C)[C@H]1CC[C@H]2[C@@H]3CC[C@@H]4C[C@H](O)CC[C@]4(C)[C@H]3C[C@H](O)[C@]12C  107%
8. COc1ccc(/C(=N\N)C(=O)c2ccccc2)cc1 (tested in a mixture with another compound)  105%
9. CC(C)(C)OC(=O)CC(S(=O)(=O)c1ccccc1)S(=O)(=O)c1ccccc1  105%
10. O=[N+]([O-])c1ccc(/C(=C/c2ccccc2)[n+]2ccccc2)cc1  104%
11. Cc1ccc(C(=O)C2C(=O)C3CCC2C3)cc1 (centres undefined)  104%
12. COC(=O)C1OC1c1cc([N+](=O)[O-])ccc1OC (centres undefined)  104%
13. CCOC(=O)N/N=C/c1ccc(OC)c(OC)c1  104%
14. O=C(N/N=C/c1c(Cl)cccc1Cl)c1ccccc1Nc1cccc(C(F)(F)F)c1  102%
15. N#CC1=CC2CN(Cc3ccccc3)C1C1C(=O)N(c3ccccc3)C(=O)C21 (centres undefined)  102%
16. COc1ccc(/C=C2\CCCC3C2=Nc2ccccc2NC3c2ccc(OC)cc2)cc1 (centres undefined)  101%
17. COc1ccc(C(=O)c2ccccc2CN2C(=O)c3ccccc3C2=O)cc1  101%
18. S=C1N(c2ccccc2)CN(C2CCCCC2)CN1c1ccccc1  100%
19. NC1=CC(=O)C(=O)c2cccnc21  99.7%
20. O=c1cn[nH]c2ccc(Br)cc12  99.6%
21. COc1nc2c(c(=O)n1C)CN(c1ccccc1)C(=O)C(C)N2 (centres undefined)  97.5%
22. Fc1ccc(C(c2ccc(F)cc2)C(Cl)Cl)cc1  95.7%
23. Nc1nc(-c2ccc(Cl)cc2)cc(-c2cc3ccccc3oc2=O)n1  95.7%
24. Nc1cc(-c2ccc(Cl)cc2)nn1-c1nc2ccccc2nc1Cc1ccccc1  89.5%
25. COc1ccc(-c2nn(-c3cccc(Cl)c3)cc2-c2c(C#N)c(N)n(N)c(=O)c2C#N)cc1  84.2%
26. Cc1cc(O)ccc1C1=NN(c2ccc(S(C)(=O)=O)cc2)C(=O)CC1  84.1%
27. O=C1NC(=O)c2c(CCCSc3nc4ccccc4c(=O)n3CCc3ccccc3)cccc21  78.6%
28. COc1cc2c(Nc3ccc(-c4ccc(N)cc4)cc3)ncnc2c(OC)c1OC  48%
29. CCc1ccc(C2=NN(c3ccc(S(C)(=O)=O)cc3)C(=O)CC2)cc1  36.4%
30. CCOc1ccccc1/C=N\N=C(\N)N/N=C/c1ccccc1OCC  21.4%
31. Nc1ncc(-c2cnn(C3CCNCC3)c2)cc1-c1nc2ccccc2o1  19.5%
32. CN(C)c1ncnc2c1nnn2C1OC(CO)C(O)C1O (centres undefined)  17.2%

In the case of `COc1ccc(-c2nn(-c3cccc(Cl)c3)cc2-c2c(C#N)c(=O)n3[nH]c(-c4ccc(C)cc4)nc3c2C#N)cc1`, the growth is reported as 3.78% (active).
For `Cc1cc(NC(=O)c2ccc(C)c(Nc3nccc(-c4cccnc4)n3)c2)cc(-n2cnc(C)c2)c1`, the growth was -30% (active).
With `c1ccc(/C(=N\Nc2ccc3ccccc3n2)c2ccccn2)cc1` the growth was -35.9% (active).
With `Cc1cc(Cl)ccc1Nc1nc(C(F)(F)F)ccc1C(=O)N/N=C/c1c(Cl)cccc1Cl` the growth was -63.5% (active).
With `CCCCCCCCCCCC[n+]1c(C)cc(N)c2ccccc21` the growth was 0.277% (active).
`Cc1cn(-c2cc(F)cc(NC(=O)c3ccc(C)c(Nc4nccc(-c5cccnc5)n4)c3)c2)cn1` was tested, and the growth was -6.06% (active).
With `N#Cc1c(-c2ccc(Cl)cc2)n(O)c2ccccc12` the growth was 8.19% (active).
In the case of `O=c1c(Br)ccc(Br)cc1Br`, the growth is reported as -29.3% (active).

System: COLO 205 colon
Test: as above
Conditions: 10 µM

In order of rising growth:
1. COc1cc2c(Nc3ccc(-c4ccc(N)cc4)cc3)ncnc2c(OC)c1OC  19.8%
2. CCc1ccc(C2=NN(c3ccc(S(C)(=O)=O)cc3)C(=O)CC2)cc1  22.5%
3. c1ccc(/C(=N\Nc2ccc3ccccc3n2)c2ccccn2)cc1  26.5%
4. CCOc1ccccc1/C=N\N=C(\N)N/N=C/c1ccccc1OCC  28.9%
5. Cc1cc(O)ccc1C1=NN(c2ccc(S(C)(=O)=O)cc2)C(=O)CC1  65.8%
6. Cc1cn(-c2cc(F)cc(NC(=O)c3ccc(C)c(Nc4nccc(-c5cccnc5)n4)c3)c2)cn1  70.9%
7. COc1ccc(-c2nn(-c3cccc(Cl)c3)cc2-c2c(C#N)c(N)n(N)c(=O)c2C#N)cc1  85.3%
8. CC(=O)Nc1ccc(S(=O)(=O)c2ccnc3cc(Cl)ccc23)cc1  95.3%
9. N#CC1=CC2CN(Cc3ccccc3)C1C1C(=O)N(c3ccccc3)C(=O)C21 (centres undefined)  98.2%
10. NC1=CC(=O)C(=O)c2cccnc21  98.7%
11. Cc1ccc(C(=O)C2C(=O)C3CCC2C3)cc1 (centres undefined)  100%
12. COC(=O)CC[C@@H](C)[C@H]1CC[C@H]2[C@@H]3CC[C@@H]4C[C@H](O)CC[C@]4(C)[C@H]3C[C@H](O)[C@]12C  101%
13. COc1ccc(C(=O)N2C=Cc3ccccc3C2C#N)cc1 (centres undefined)  105%
14. CN(C)CCC1(c2ccccc2)CCN(C)C1=O (centres undefined)  105%
15. Fc1ccc(C(c2ccc(F)cc2)C(Cl)Cl)cc1  108%
16. O=c1cn[nH]c2ccc(Br)cc12  109%
17. Nc1cc(-c2ccc(Cl)cc2)nn1-c1nc2ccccc2nc1Cc1ccccc1  109%
18. COc1ccc(/C(=N\N)C(=O)c2ccccc2)cc1 (tested in a mixture with another compound)  110%
19. O=C(c1ccccc1)N(C(=O)c1ccccc1)N1CCCC1  110%
20. COC(=O)C1OC1c1cc([N+](=O)[O-])ccc1OC (centres undefined)  111%
21. S=C1N(c2ccccc2)CN(C2CCCCC2)CN1c1ccccc1  112%
22. O=[N+]([O-])c1ccc(/C(=C/c2ccccc2)[n+]2ccccc2)cc1  114%
23. COc1nc2c(c(=O)n1C)CN(c1ccccc1)C(=O)C(C)N2 (centres undefined)  115%
24. N#Cc1c(-c2ccc(Cl)cc2)n(O)c2ccccc12  115%
25. COc1ccc(/C=C2\CCCC3C2=Nc2ccccc2NC3c2ccc(OC)cc2)cc1 (centres undefined)  116%
26. O=C1NC(=O)c2c(CCCSc3nc4ccccc4c(=O)n3CCc3ccccc3)cccc21  118%
27. COc1ccc(C(=O)c2ccccc2CN2C(=O)c3ccccc3C2=O)cc1  118%
28. O[C@@H]1CO[C@H]2[C@@H]1OC[C@@H]2O  119%
29. O=C(N/N=C/c1c(Cl)cccc1Cl)c1ccccc1Nc1cccc(C(F)(F)F)c1  126%

For `Nc1ncc(-c2cnn(C3CCNCC3)c2)cc1-c1nc2ccccc2o1`, the growth was -73.7% (active).
With `Cc1cc(NC(=O)c2ccc(C)c(Nc3nccc(-c4cccnc4)n3)c2)cc(-n2cnc(C)c2)c1` the growth was 4.18% (active).
For `CC(C)(C)OC(=O)CC(S(=O)(=O)c1ccccc1)S(=O)(=O)c1ccccc1`, the growth was -98.1% (active).
`CN(C)c1ncnc2c1nnn2C1OC(CO)C(O)C1O` (centres undefined) was tested, and the growth was -80.9% (active).
For `O=c1c(Br)ccc(Br)cc1Br`, the growth was -70.6% (active).
